From PubChem BioAssay
Potency and affinity values are given separately. Inconclusive results are not listed. Calls of active or inactive are those of the source.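 How the source made its calls, unless noted: active means a fitted half-maximal concentration no higher than twice the top valid tested dose, with signal falling as cells die; inconclusive means flat curve between -70% and -30%, or poor fit; inactive means the rest, including signal rising instead of falling.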

Assays:
[1] = Cryptococcus neoformans growth inhibition, dose response, Alamar Blue, cherry-picks (AID 686998;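 active means falling signal with fitted half-maximal potency no higher than twice the top valid tested dose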)
[2] = inducers of Cryptococcus neoformans cell lysis, dose response, AK release luminescence, cherry-picks (AID 687000;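 active means fitted dose curve reaches 40% lysis signal rise at or below the highest valid concentration tested for that sample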;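 further: luminescent detection of adenylate kinase leaking from lysed yeast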)
[3] = HepG2 cell cytotoxicity, dose response, cytotoxicity control, cherry-picks, set 2 (AID 687002;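 active means a dose-response fit showing signal loss, with half-maximal concentration no higher than twice the top tested dose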)
[4] = HeLa cell cytotoxicity, dose response, cytotoxicity control, ATP luminescence, cherry-pick samples (AID 687004)

Measured: outcome

C[C@H](CO)N1C[C@H](C)[C@H](CN(C)S(=O)(=O)c2ccc(F)cc2)Oc2ccc(NS(=O)(=O)c3ccc(Cl)cc3)cc2C1=O
inactive: [1] | [2] | [3] | [4]

COc1ccc(NC(=O)Nc2ccc3c(c2)C(=O)N([C@H](C)CO)C[C@@H](C)[C@@H](CN(C)C(=O)CCC(F)(F)F)OCCCC[C@H](C)O3)cc1
inactive: [1] | [2] | [3] | [4]

CO[C@@H]1CN(C)C(=O)c2cc(NC(=O)Nc3cccc(F)c3)ccc2OC[C@H](C)N(C)C[C@@H]1C
inactive: [1] | [2] | [3] | [4]

COC(=O)N(C)C[C@H]1OCc2cn(nn2)CCCC(=O)N([C@@H](C)CO)C[C@@H]1C
inactive: [1] | [2] | [3] | [4]

CCC(=O)N1C[C@H](O)COC[C@@H]2O[C@@H](CC(=O)NCc3ccccc3Cl)CC[C@H]21
inactive: [1] | [2] | [3] | [4]

C[C@@H]1CN([C@H](C)CO)C(=O)c2cc(NS(=O)(=O)c3ccccc3)ccc2O[C@H]1CN(C)C(=O)NC1CCCCC1
inactive: [1] | [2] | [3] | [4]

C[C@@H]1CN([C@@H](C)CO)C(=O)CCCn2cc(nn2)CO[C@@H]1CN(C)C(=O)NC1CCCC1
inactive: [1] | [2] | [3] | [4]

CO[C@H]1CN(C)C(=O)c2cc(NC(C)=O)ccc2OC[C@H](C)N(Cc2cccc(F)c2)C[C@@H]1C
inactive: [1] | [2] | [3] | [4]

Cc1cc(C(=O)Nc2ccc3c(c2)C(=O)N(C)[C@@H]2CC[C@@H](CC(=O)N[C@@H](C)c4ccccc4)O[C@@H]2CO3)no1
inactive: [1] | [2] | [3] | [4]

C[C@@H]1CN([C@@H](C)CO)C(=O)c2cccc(NS(=O)(=O)c3ccc(F)cc3)c2O[C@H]1CN(C)S(=O)(=O)c1ccc(Cl)cc1
inactive: [1] | [2] | [3] | [4]

C[C@H](NC(=O)C[C@@H]1C=C[C@H](NC(=O)CN2CCOCC2)[C@@H](CO)O1)c1ccccc1
inactive: [1] | [2] | [3] | [4]

CC(C)NC(=O)Nc1ccc2c(c1)C(=O)N([C@@H](C)CO)C[C@@H](C)[C@H](CN(C)Cc1ccncc1)OCCCC[C@@H](C)O2
inactive: [1] | [2] | [3] | [4]

COCC(=O)Nc1ccc2c(c1)OC[C@@H](C)N(C(=O)Cc1cccnc1)C[C@H](C)[C@@H](OC)CN(C)C2=O
inactive: [1] | [2] | [3] | [4]

CO[C@@H]1CN(C)C(=O)c2ccc(NC(=O)C3CC3)cc2OC[C@H](C)N(Cc2ccc(F)cc2)C[C@H]1C
inactive: [1] | [2] | [3] | [4]

COc1cc(CNC(C)(C)C)ccc1OCC(=O)NC(C)(C)C
inactive: [1] | [2] | [3] | [4]

C[C@H]1CN([C@@H](C)CO)S(=O)(=O)c2ccc(C#Cc3cccc(F)c3)cc2O[C@@H]1CN(C)C
inactive: [1] | [2] | [3] | [4]

C[C@H]1CN([C@@H](C)CO)C(=O)Cc2cc(NS(=O)(=O)c3ccc(F)cc3)ccc2O[C@@H]1CN(C)S(=O)(=O)c1ccc(F)cc1
inactive: [1] | [2] | [3] | [4]

C[C@H](CO)N1C[C@H](C)[C@H](CN(C)C(=O)c2ccccn2)Oc2ncc(-c3ccccc3)cc2C1=O
inactive: [1] | [2] | [3] | [4]

CC(C)NC(=O)N(C)C[C@H]1Oc2c(NC(=O)C3CCCCC3)cccc2C(=O)N([C@H](C)CO)C[C@H]1C
inactive: [1] | [2] | [3] | [4]

C[C@@H]1CCCCO[C@H](CN(C)Cc2ccncc2)[C@@H](C)CN([C@H](C)CO)C(=O)c2cc(N(C)C)ccc2O1
inactive: [1] | [2] | [3] | [4]

CCCNC(=O)C[C@@H]1CC[C@H]2[C@@H](COC[C@H](O)CN2Cc2ccccc2F)O1
inactive: [1] | [2] | [3] | [4]

Cc1ccc(N(C(=O)C2CCC(=O)N2)C2(C(=O)NC3CCCCC3)CCCCC2)cc1 (stereo not given)
inactive: [1] | [2] | [3] | [4]

O=C(C[C@H]1CC[C@H](NC(=O)Nc2ccc(C(F)(F)F)cc2)[C@H](CO)O1)NCc1cccc(F)c1
inactive: [1] | [2] | [3] | [4]

Cc1noc(C)c1NC(=O)Nc1cccc2c1O[C@@H](CN(C)S(=O)(=O)c1cn(C)cn1)[C@@H](C)CN([C@@H](C)CO)C2=O
inactive: [1] | [2] | [3] | [4]

CCC(C)(C(=O)NC1CCCC1)N(C(C)=O)c1ccc(C)cc1 (stereo not given)
inactive: [1] | [2] | [3] | [4]

C[C@H]1CN([C@@H](C)CO)C(=O)c2cc(NC(=O)CCN3CCOCC3)ccc2O[C@@H]1CN(C)Cc1ccc(C(=O)O)cc1
inactive: [1] | [2] | [3] | [4]

COCC(=O)N(C)C[C@@H]1Oc2ncc(C#CCC3CCCC3)cc2C(=O)N([C@H](C)CO)C[C@H]1C
inactive: [1] | [2] | [3] | [4]

C[C@H]1CN([C@@H](C)CO)C(=O)c2cc(C#Cc3ccccn3)cnc2O[C@H]1CN(C)Cc1ccncc1
inactive: [1] | [2] | [3] | [4]

O=C(O)C/C(=C\c1cccc(NC(=O)c2ccccc2Cl)c1)c1nc2ccccc2s1
inactive: [1] | [2] | [3] | [4]

C[C@@H]1CN([C@@H](C)CO)C(=O)CCCn2cc(nn2)CO[C@@H]1CN(C)Cc1ccc2c(c1)OCO2
inactive: [1] | [2] | [3] | [4]

Cc1noc(C)c1S(=O)(=O)N(C)C[C@@H]1Oc2c(NC(=O)c3cnccn3)cccc2C(=O)N([C@@H](C)CO)C[C@@H]1C
inactive: [1] | [2] | [3] | [4]

Cc1cccc(C)c1NC(=O)C1NC(=O)CC1c1ccccc1 (stereo not given)
inactive: [1] | [2] | [3] | [4]

C[C@H](O)C#Cc1ccc([C@H]2[C@H](CO)N3CCCCN(CC4CCOCC4)C[C@@H]23)cc1
inactive: [1] | [2] | [3] | [4]

Cc1cc(C)c(NC(=O)C2CCC(=O)N2)c(C)c1 (stereo not given)
inactive: [1] | [2] | [3] | [4]

C[C@H]1CN([C@@H](C)CO)C(=O)CCCn2nncc2CO[C@@H]1CN(C)Cc1cccc(C(F)(F)F)c1
inactive: [1] | [2] | [3] | [4]

CC(=O)N1[C@H](CO)[C@H](c2ccc(-c3ccccc3)cc2)[C@H]1CNC(=O)C1CC1
inactive: [1] | [2] | [3] | [4]

CC(C)NC(=O)Nc1ccc2c(c1)CC(=O)N([C@H](C)CO)C[C@@H](C)[C@H](CN(C)Cc1ccc3c(c1)OCO3)O2
inactive: [1] | [2] | [3] | [4]

C[C@H]1CN([C@@H](C)CO)S(=O)(=O)c2ccc(Br)cc2O[C@@H]1CN(C)S(=O)(=O)c1ccccc1F
inactive: [1] | [2] | [3] | [4]

C/C=C/c1ccc([C@@H]2[C@@H](CNC(=O)C3CC3)N(C(=O)CC)[C@H]2CO)cc1
inactive: [1] | [2] | [3] | [4]

CCCNC(=O)C[C@@H]1CC[C@@H]2[C@@H](COc3ccc(NC(=O)CCC)cc3C(=O)N2C)O1
inactive: [1] | [2] | [3] | [4]

O=C(NC(=S)Nc1ccccc1)c1cc([N+](=O)[O-])ccc1N1CCOCC1
inactive: [1] | [2] | [3] | [4]

CCC(=O)N1[C@@H]2c3cccc(=O)n3C[C@H]1[C@H](CO)[C@H]2C(=O)NCc1ccccc1
inactive: [1] | [2] | [3] | [4]

C[C@@H]1CN([C@H](C)CO)C(=O)c2c(c3ccccc3n2C)-c2ccccc2CO[C@H]1CN(C)S(=O)(=O)c1cccs1
inactive: [1] | [2] | [3] | [4]

NC(=O)CN(c1ccccc1)S(=O)(=O)c1ccc(F)cc1
inactive: [1] | [2] | [3] | [4]

CO[C@H]1CN(C)C(=O)c2cc(NC(=O)c3ccccc3F)ccc2OC[C@H](C)N(CC2CCOCC2)C[C@H]1C
inactive: [1] | [2] | [3] | [4]

CCOc1cc(/C=N/NC(=O)CCCC(=O)NC2CCCCC2)ccc1O
inactive: [1] | [2] | [3] | [4]

O=C(NC(=S)Nc1ccc(CN2CCOCC2)cc1)c1ccc([N+](=O)[O-])cc1
inactive: [1] | [2] | [3] | [4]

O=C(O)C[C@@H]1CC[C@@H]2[C@H](COC[C@H](O)CN2S(=O)(=O)c2ccc(F)cc2)O1
inactive: [1] | [2] | [3] | [4]

COc1ccccc1-c1cnc2c(c1)C(=O)N([C@H](C)CO)C[C@@H](C)[C@H](CN(C)Cc1cncnc1)O2
inactive: [1] | [2] | [3] | [4]

CCCNC(=O)N1C[C@@H](O)COC[C@H]2O[C@H](CC(=O)N3CCN(C)CC3)CC[C@@H]21
inactive: [1] | [2] | [3] | [4]

CCCNC(=O)N(C)C[C@H]1Oc2ncc(C#CC3CCCCC3)cc2C(=O)N([C@@H](C)CO)C[C@@H]1C
inactive: [1] | [2] | [3] | [4]

CCOC(=O)CNC(=O)CSc1ncnc2c1cnn2-c1ccc(OC)cc1
inactive: [1] | [2] | [3] | [4]

COc1ccc(NC(=O)c2noc(C(C)C)c2[N+](=O)[O-])cc1
inactive: [1] | [2] | [3] | [4]

O=C(NC[C@H]1[C@@H](c2ccccc2)[C@@H](CO)N1C(=O)C1CCC1)NC1CCCC1
inactive: [1] | [2] | [3] | [4]

C[C@@H]1CCCCO[C@@H](CN(C)S(=O)(=O)c2cccs2)[C@H](C)CN([C@@H](C)CO)C(=O)c2cc(NC(=O)CCC(F)(F)F)ccc2O1
inactive: [1] | [2] | [3] | [4]
